Test results as given in the supplement of paper PMC10720658.
± gives the standard deviation of the averaged measurements.

Each molecule was assayed on AEK1 (Tb927.3.2440) (assay: percent reduction in TR-FRET probe signal relative to DMSO control; higher = stronger displacement of ATP-site probe (binding)). Settings: 1 µM; incubation time 1 h.

Row | SMILES | percent reduction in TR-FRET probe signal
1 | CCCNC(=O)Nc1ccc(Oc2ncnc3cc(OC)c(OC)cc23)cc1Cl | -3.67 ± 12%
2 | Cc1[nH]c2ccccc2c1C1=C(NCCc2ccc(F)cc2)C(=O)N(C)C1=O | 8.32 ± 10%
3 | COC(=O)Nc1ccc(-c2nc(N3CCOCC3)c3cnn(C4CCN(C(=O)OC)CC4)c3n2)cc1 | -6.41 ± 11%
4 | COc1ccc(-c2ccc3c(N4CCOCC4)nc(N4C[C@@H](C)O[C@@H](C)C4)nc3n2)cc1CO | -3.76 ± 6.3%
5 | O=C(c1ccc(F)c(F)c1Nc1ccc(I)cc1F)N1CC(O)([C@@H]2CCCCN2)C1 [Cobimetinib (GDC-0973, RG7420)] | 2.36 ± 13%
6 | CC(C)(C)Cn1c(N)nc2ccc(-c3[nH]c(C(C)(C)C)nc3-c3ccc(F)cc3)nc21.CS(=O)(=O)O.CS(=O)(=O)O | -14.9 ± 5.8%
7 | C[C@@H]1CN(CC(=O)Nc2ccc3c(c2)Cc2cccc(-c4cc(=O)cc(N5CCOCC5)o4)c2S3)C[C@H](C)O1 | -2.9 ± 6.6%
8 | C[C@H]1[C@H](C)CC[C@]2(C(=O)O)CC[C@]3(C)C(=CC[C@@H]4[C@@]5(C)C[C@@H](O)[C@H](O)[C@@](C)(CO)[C@@H]5CC[C@]43C)[C@H]12 [Asiatic Acid] | -8.28 ± 13%
9 | NC(=O)c1ccc(N(C(N)=O)c2c(F)cccc2F)nc1-c1ccc(F)cc1F | -4.77 ± 9.4%
10 | CS(=O)c1ccc(-c2nc(-c3ccc(F)cc3)c(-c3ccncc3)[nH]2)cc1 (stereo not drawn) | -6.83 ± 8.7%
11 | COc1cc(F)c(F)c(Nc2ccc(I)cc2F)c1NS(=O)(=O)C1(C[C@H](O)CO)CC1 [Refametinib (RDEA119, Bay 86-9766)] | -1.27 ± 14%
12 | COc1cc(Nc2ncc(F)c(Nc3ccc4c(n3)N(COP(=O)(O)O)C(=O)C(C)(C)O4)n2)cc(OC)c1OC [Fostamatinib (R788)] | 31.3 ± 1.3%
13 | O=C(Nc1cccc(Nc2ncc(Br)c(NCCc3cnc[nH]3)n2)c1)N1CCCC1 | 52.9 ± 12%
14 | Cc1nc(Nc2cnn(C3CCNCC3)c2)nc2c1N(C)C(=O)c1cc3ccccc3cc1N2C | -10.5 ± 7.1%
15 | O=C1NC(=O)/C(=C/c2cccc(C(F)(F)F)c2)S1 | -3.02 ± 1.9%
16 | COc1ccc(-c2ccc3c(N4CCOC[C@@H]4C)nc(N4CCOC[C@@H]4C)nc3n2)cc1CO | -7.43 ± 5.2%
17 | Cc1ccccc1CN1C2=NCCN2C(=O)C2=C1CCN(Cc1ccccc1)C2 [TIC10 Analogue] | -7.4 ± 3.3%

Row | SMILES | percent reduction in TR-FRET probe signal
18 | CCO.N#CC(=C(\N)Sc1ccccc1N)/C(C#N)=C(/N)Sc1ccccc1N | 0.443 ± 7.1%
19 | O=C1NC(=O)/C(=C/c2ccc(-c3ccc(F)cc3O)o2)S1 | 16 ± 24%
20 | CN1CCCN(C(=O)c2cccc(-c3ccc(/C=C4/C(=O)Nc5ccc(Cl)cc54)o3)c2)CC1.Cl | -0.203 ± 9.8%
21 | COc1cccc(-c2cc(=O)c3ccccc3o2)c1N | -1.76 ± 8%
22 | O=c1cc(-c2cccc3c2Sc2ccccc2S3)oc(N2CCOCC2)c1 | -8.85 ± 7.2%
23 | O=C(Nc1c[nH]nc1-c1nc2cc(CN3CCOCC3)ccc2[nH]1)NC1CC1 | 52 ± 14%
24 | NC(=O)c1ncn([C@@H]2O[C@H](CO)[C@@H](O)[C@H]2O)c1N [AICAR (Acadesine)] | -1.92 ± 11%
25 | CC(C)(C)c1cnc(CSc2cnc(NC(=O)C3CCNCC3)s2)o1 | -4.82 ± 4.6%
26 | CCC[C@H](NC(=O)/C(C#N)=C/c1cccc(Br)n1)c1ccccc1 [Degrasyn (WP1130)] | 2.37 ± 17%
27 | C[C@H](Nc1ncnc2[nH]cnc12)c1cc2ccc(F)cc2nc1-c1ccccn1 | -3.52 ± 7.7%
28 | C=CC(=O)Nc1cccc(Nc2nc(Nc3ccc(N4CCN(C(C)=O)CC4)cc3OC)ncc2C(F)(F)F)c1 | -2.96 ± 7.5%
29 | O=C(NC(NC(=S)Nc1ccc(F)c([N+](=O)[O-])c1)C(Cl)(Cl)Cl)C(c1ccccc1)c1ccccc1 (stereo not drawn) | 3.75 ± 8.9%
30 | C=CC(=O)N1CCCC(n2nc(-c3ccc(Oc4ccccc4)cc3)c3c(N)ncnc32)C1 (stereo not drawn) | 4.46 ± 4.9%
31 | COc1cc2ncnc(Oc3cccc(NC(=O)Nc4cc(C(C)(C)C(F)(F)F)on4)c3)c2cc1OC | 1.1 ± 13%
32 | NC(=O)Nc1cc(-c2cccc(F)c2)sc1C(=O)N[C@H]1CCCNC1 | 48.5 ± 24%
33 | CO[C@H]1C[C@@H]2CC[C@@H](C)[C@@](O)(O2)C(=O)C(=O)N2CCCC[C@H]2C(=O)O[C@H]([C@H](C)C[C@@H]2CC[C@@H](OP(C)(C)=O)[C@H](OC)C2)CC(=O)[C@H](C)/C=C(\C)[C@@H](O)[C@@H](OC)C(=O)[C@H](C)C[C@H](C)/C=C/C=C/C=C/1C [Ridaforolimus (Deforolimus, MK-8669)] | 1.74 ± 22%
